Results on 40 sequences are retold here after the supplement of paper PMC6555819.

This assay deals with THRa:RXRa (NR concentration 90 nM, RXRa partner concentration 90 nM). The assay is described as follows: PBM binding z-score (relative to random genomic background probes); higher = stronger binding; sequences stand for … in GC…GCGATTGACAGCGTAGAATGAAGG
In outline: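 Ligand-free nuclear receptor dimers were applied to custom Agilent 4×180K protein-binding microarrays whose double-stranded probes carried direct-repeat seeds, single-nucleotide variants, half-site ablations and random human genomic background sequences in 34-nt variable regions. Incubation lasted 1 h. Binding z-scores were computed against the random background probes from regression-normalized fluorescence.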
For GCTAGCAGGCCATTTGGGTAACTCAATGACGGGC, the PBM binding z-score is -0.0773.

TCATATAGGTAAATGTTAGGTGAAAGTCCGATCT had a PBM binding z-score of 2.51.

ATCTCTAGGTAACCGAGTTCAGTGAATGCCGAAC showed a PBM binding z-score of 1.72.

The sequence TCAGACAGGTGAATGTAACTCAGGTACGCAGTCG yielded a PBM binding z-score of 0.274.

With AGAATTAGGTTATTAAGATCAGGGAATTGCGGTC, the PBM binding z-score was found to be 0.913.

TCTCGGAGCACACGAAAGGTCAGAGCTCGACATC came in with a PBM binding z-score of 2.41.

As for TCATATGGGTAAATGCTAGGTGAAAGTCCGATCT, the PBM binding z-score was 1.38.

Turning to ATATGTAGGTTAAGGGTGATTCAGGTTGGTTCGC, the PBM binding z-score was 1.56.

TGAATGAGGTTATAAGATTAGGGAACGTTGCAAA had a PBM binding z-score of 1.68.

With TCTGTTAGGTCAGTTGGTCAGCTAACGAGCTGCC, the PBM binding z-score was 2.68.

Sequence GCTAGCGGGCCATTTGGGTCACTCAATGACGGGC displayed a PBM binding z-score of 1.94.

In turn, CAAACTAGGTCACCAAAGGTCAAAGTCGAATGAC gave a PBM binding z-score of 5.17.

TTACCAAGGTGAAAGGTAGTTGATGCACGCCTTG showed a PBM binding z-score of 1.73.

On to TCGAGTAGGTGACCAATGGGGCATTCAGCTTTCT, for which the PBM binding z-score is -0.147.

For CTTACTGGGCCACGAAAGGTCATTGATTCAGTGA, the PBM binding z-score came out at 4.12.

ATATGTAGGTTAGCTTGGGTCATTCAGACTAGGC showed a PBM binding z-score of 4.29.

With CCTTACGGGTCAAGGTGATAGCACGGGTGGTACG, the PBM binding z-score was found to be 2.94.

As for GCTTGTAGATCAAGGTTCAGAAAGACTAAGCTAA, the PBM binding z-score is -0.139.

For the sequence TCACCAAGGTGAAGGTCGTTGATCCCTCTGTAGA, the PBM binding z-score amounted to 2.27.

Sequence TAGCCTAGGTCATGGGACAGTATACCACGCGAAC came in with a PBM binding z-score of 3.35.

The sequence CCTTGCAGGCCAATCTGGGTCACTCAAGGCTTGA yielded a PBM binding z-score of 3.61.

TATACAGGGTCAAAGGCCAGGGTACGAATGTCGA showed a PBM binding z-score of 3.73.

In turn, CAAACTAGGTCACCGGAAGGTCAAAGACCGCATG gave a PBM binding z-score of 4.46.

The sequence CATACAGGGTCAGCTAGACCAGAGTAGGGACGGC displayed a PBM binding z-score of 2.83.

Take TCTAGTTGGTCACAGAGGTCACACACGACGGGTA: the PBM binding z-score was 3.97.

CCTAATGGGCCAAAGGTCATTGATTCCAATGCTC displayed a PBM binding z-score of 3.26.

The sequence TAGCCTAGGTCATTGGGCCAGGATAGTACGCATC registered a PBM binding z-score of 2.74.

With TCTAGCAGGCCAGAGGCTCACTCAAGAGGTACGG, the PBM binding z-score is -0.767.

AGATGTAGGTTACATCCGGGTCATTCAGGCTATG had a PBM binding z-score of 3.72.

For GCTATTAGTTGAAAGGGCAGCCGAATGATTCTCG, the PBM binding z-score was -0.12.

In the case of TAGCCTAGGTCATTTAGGGGCCAGTATAGAAAGC, the PBM binding z-score came out at 3.47.

In turn, CCAGACAGGTGAAGGGTAACTCAGTCTGGTACGC yielded a PBM binding z-score of 0.21.

Consider ATCGAAAGGTCGTGAGGCGAGTATACAGAAAGGC, for which the PBM binding z-score is 2.49.

CGTGCAAGGTCATAGGAGGTCAGTGAAGACAGAT: the PBM binding z-score was determined as 5.44.

Take TCATATAGGTAAAGGTGTAAGTCGAACGATATGA: the PBM binding z-score is -0.275.

With TCTTTTAGATCAATAGAGGTTAAGAAAGTGCGCT, the PBM binding z-score amounted to 2.4.

The sequence ATCTCTAGGTAAAGATAGTCCAGTGAATGCAAAT gave a PBM binding z-score of 0.341.

TCAAGTAGGTTAGTCGGGGCATTCAGCCAACATA showed a PBM binding z-score of 1.26.

For ATATGTAGGTTAAGGGTCAGTCAGGTTGGTTCGC, the PBM binding z-score came to 2.78.

CCTTACGGGTCACTCCAGGATATAGCATCGGAGT registered a PBM binding z-score of 4.39.
